The values below come from PubChem BioAssay (NCI).

About 83,000 compounds went through this panel and 20% of them were active in at least one assay; those are over-represented in the sample as a whole.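 Results are percent growth after 48 hours of single-concentration exposure. 100 means growth as in untreated cells, lower positive values show inhibition; negative values down to -100 show cell death.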 Activity calls are given as the source filed them. The calls were made as follows: active = growth percent below 10; inactive = the rest.

The subject of this assay is SNB-75 CNS. The assay can be described thus: NCI-60 one-dose screen, 48 h (100 = growth as untreated, 0 = no growth, -100 = all killed). The note with it: 10 µM unless noted.
Consider `Cc1ccc2c(c1)n([O-])c1cc(Cl)ccc1[n+]2=O`, for which the growth was 91.3% (inactive).
To `CN1/C(=C\C=C\C2=[N+](C)c3ccccc3C2(C)C)C(C)(C)c2ccccc21` belongs -5.88% (active).
Next, `CC/C(=C(\c1ccccc1)c1ccc(OCCNC)cc1)c1ccccc1`: -81.7% (active).
To `CCN(CC)Cc1cc(Nc2c3ccc(Cl)cc3nc3c(C)cccc23)ccc1O` belongs -99.4% (active).
With `C=CC[N+]1(CCO)CCN=C1CCCCCCCCCCCCC` (configuration not stated), the growth is -78.3% (active).
Regarding `N#Cc1ccc(NC(=O)Nc2ccc(Cc3ccc(NC(=O)Nc4ccc(C#N)cc4)cc3)cc2)cc1`, the growth is 83.3% (inactive).
Next, `CC1=NNC(=O)C1C` (configuration not stated): 91.4% (inactive).
Take `COc1nc2c(cc1S(=O)(=O)c1ccccc1)CCc1c-2cnn1Cc1ccccc1`: the growth was 72.1% (inactive).
In the case of `O=C(/C=C\c1ccc2ccccc2n1)c1cc(Cl)ccc1O`, the growth is 90.6% (inactive).
Next, `CCc1ccc(C(c2ccc(CC)cc2)C(Cl)(Cl)CCl)cc1`: 80.6% (inactive); `C=CCSc1nnc(-c2ccc(C(C)(C)C)cc2)n1-c1cccc(C(F)(F)F)c1`: 80.5% (inactive).
In the case of `CSc1ncnc2c1ncn2C1CCCO1` (configuration not stated), the growth is 83.2% (inactive).
With `OCC1C2C=CC(C2)C1CO` (configuration not stated), the growth was 75.8% (inactive).
To `Cc1ccc(/C=C2\Oc3cc(OCC(=O)c4ccc(Cl)cc4)ccc3C2=O)cc1` belongs 103% (inactive); to `Cn1c2c(Cl)c(Cl)ccc2c2ccn3c(=O)c4ccccc4nc3c21`, 91.6% (inactive).
To `CSc1[nH]c2ncnc(N)c2c1C#N` belongs 82.5% (inactive); to `CCN(CC)CCCC(C)NCCCNc1cccc2cccnc12` (configuration not stated), 89.9% (inactive).
